Reference: the supplement of paper PMC10105736

Experiments:
Experiment in all cases: MAPPIT interaction score (arbitrary units); higher = stronger binary interaction signal, active = hit call of the paper;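 active = MAPPIT score above the 99th percentile of random reference set scores in the same batch; inactive = at or below it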
CG32182 = settings: MAPPIT configuration: N-N; pair source set: RRS
CG31550 = settings: MAPPIT configuration: N-N; pair source set: Lit-BS-16
GstE2 = settings: MAPPIT configuration: N-N; pair source set: Finley_Y2H
PAN3 = settings: MAPPIT configuration: N-N; pair source set: Lit-BS-16
Rbp6 = settings: MAPPIT configuration: N-N; pair source set: Finley_Y2H
CG3085 = settings: MAPPIT configuration: N-C; pair source set: screen_3
CG8281 = settings: MAPPIT configuration: N-N; pair source set: screen_1
Gale = settings: MAPPIT configuration: N-N; pair source set: DPIM
PHDP = settings: MAPPIT configuration: N-N; pair source set: Finley_Y2H
Vsx2 = settings: MAPPIT configuration: N-N; pair source set: Finley_Y2H
eco = settings: MAPPIT configuration: N-N; pair source set: screen_1
CG31523 = settings: MAPPIT configuration: N-C; pair source set: screen_3
EMC5 = settings: MAPPIT configuration: N-C; pair source set: screen_3
RNASEK = settings: MAPPIT configuration: N-C; pair source set: screen_3

Measured: MAPPIT interaction score
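Also: HEK293T cells with Epo stimulation, STAT-responsive firefly luciferase reporter, fold induction versus unstimulated cells divided by the larger fold induction of two negative controls lacking either bait or prey.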

B1: RpS3A (protein)
chain: MAVGKNKGLSKGGKKGGKKKVVDPFSRKDWYDVKAPNMFQTRQIGKTLVNRTQGQRIASDYLKGRVFEVSLADLQKDIDPERSFRKFRLIAEDVQDRNVLCNFHGMDLTTDKYRSMVKKWQTLIEAIVEAKTVDGYLLRVFCIGFTAKDQQSQRKTCYAQQSQVRKIRARMTDIITNEVSGADLKQLVNKLALDSIAKDIEKSCQRIYPLHDVYIRKVKVLKKPRFDVSKLLELHGDGGGKSVEAVVSSEGAVIDRPEGYEPPVQEAV
inactive: CG32182 0.147

B2: CycB (protein)
chain: MVGTTLKMRGDENASENFKQVQLKKLTVPSMEATTKRAALGDLQNRGISRPIAAKDAAQKDSKDLKLTDALRNAKARVDSHWKKQPLGSTNGNGNGAVPPKVNEGGVSAFLRSNSVRNRVPTKTTVEPTKVTVKSSSSENVNEPTLKREDSNLSKKSLTKLRAALAKPVMGVSGIRREPVAVSRKEAETKKELPETKKDSLEVKKDATRMPLIRGNSAVTTTTSTMPTTMSLSSKRLAGIEDIDANDKENLVLVSEYVNDIYDYLYQVELEQPIHKDHLAGQKEVSHKMRAVLIDWINEVHLQFHLAAETFQLAVAIIDRYLQVVKDTKRTYLQLVGVTALFIATKYEELFPPAIGDFVFITDDTYTARQIRQMELQIFKAIDCNLSRPLPIHFLRRYSKAAGAEDEHHTMSKYFIELASVDYEMATYRPSEIAAASLFLSLHLLNGNHRAGTGFNDRHWTPTLTFYSRYSAAHLRPITRLIAKLARDAPQAKLKAIYNKYQGSKFQKIALRTELTGALMDSIVGQSQRK
inactive: CG31550 0.517 | GstE2 0.748 | PAN3 0.557 | Rbp6 0.383

B3: PolZ2 (protein)
chain: MQAEIKADIIVEAMEVLVNHILYVRGIYPSHIFKMKRMYNSPIYVSIFPPLNNYLAGVLKSAQELLRRRELQCLELIVYQKENEKLESYKMQLETQRSGLPAEDHLMEFEQNMRSVIYKISQRLNQAPKLPAGSCQFKVHLHTTQEAFIRFSHDSQYQEFPWLQTQKTESQATGRTVYLLPLARVDDLGLKMDVLIVN
inactive: CG3085 1.42 | CG8281 1.67 | Gale 0.112 | PHDP -0.0614 | Vsx2 0.017 | eco 0.29

B4: CG33169 (protein)
chain: MRQLKGKVKETRKQKKERKLDNLETQAKIRTVVLPALGVLAVFLVLFVYLKTRPAVLA
inactive: CG31523 0.414 | EMC5 -0.647 | RNASEK 0.381
